Compound activity: PubChem BioAssay, National Center for Advancing Translational Sciences (NCATS)
This is a sample that favours compounds with a hit; in the whole collection about 3.1% have one here.
Vif-A3F inh: Vif-A3F binding inhibition; HeLa A3F-eYFP + Vif (tagged APOBEC3F with the HIV-1 protein that degrades it), YFP fluorescence increase; Potency, µM (top dose mostly 46.1 µM), for inactives: top-dose activity, negative = active; 390,000 tested, 0.2% active; further: potency means the concentration at half of the fitted maximal effect; % of control where 0% means no effect; nearly all actives have a fitted effect of over 65% in size
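Fluorescence increase (Ex 488/Em 500-530) after overnight compound treatment at 37 deg C flags inhibition of Vif-driven A3F-eYFP loss in stable HeLa A3F-eYFP/Vif cells seeded overnight beforehand.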
VDR inh: vitamin D3 receptor (human) inhibition | P11473 | VDR-SRC2-3 peptide fluorescence polarization, 2 h | Potency, µM, inactives show max response, negative = inhibition, usual class: inhibitors | 400,000 tested, 0.93% active | AID 504847; further: potency means the concentration at half of the fitted maximal effect; on the % scale 0 is the no-effect control and ±100 the full control effect
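Signal is fluorescence polarization, reporting how far test compounds block the interaction of VDR with the SRC2-3 coregulator peptide after a 2 h room-temperature incubation.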
Vif-APOBEC3G blk: inhibitors of Vif-APOBEC3G interaction; Q9HC16; HeLa A3G-eYFP + Vif (tagged APOBEC3G with the HIV-1 protein that degrades it), YFP fluorescence, overnight; Potency, µM (titrated, usually from 46.1 µM), for the others: top-dose activity, negative = active, hits mostly inhibitors; 410,000 tested, 0.076% active; AID 602310; further: potency means the concentration at half of the fitted maximal effect; on the % scale 0 is the no-effect control and ±100 the full control effect; nearly all actives have a fitted effect of over 60% in size
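Read-out is eYFP fluorescence (Ex 488/Em 500-530) from Vif-expressing HeLa A3G-eYFP cells; more signal means A3G escaped Vif-mediated degradation. Cells plated overnight, compound pinned in, incubated overnight at 37 deg C.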
PLK1 PBD block: blocks phosphopeptide binding to human PLK1 polo-box domain; 360,000 tested, 2.8% active; Plk1 PBD binding of FITC phosphopeptide, fluorescence polarization; P53350; Potency, µM, for the others: max response, negative = inhibition, actives largely listed as inhibitors; further: potency means the concentration at half of the fitted maximal effect; series mostly up to about 57 µM; on the % scale 0 is the no-effect control and ±100 the full control effect; nearly all actives have a fitted effect of over 65% in size
TSHR antag: blocks TSH signaling through the human TSH receptor | P16473 | TSHR-expressing cells, TSH-stimulated cAMP HTRF, 2 h; active compounds read low | activity change, negative = inhibition, % at 11.5 µM | 330,000 tested, 0.2% active | AID 504810;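 active means activity change below a set negative limit, meaning inhibition stronger than a set level, cut at about -70% in these data; inconclusive means activity change between two set negative limits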; further: on the % scale 0 is the no-effect control and ±100 the full control effect
Target sequence (P16473 whole entry, looked up): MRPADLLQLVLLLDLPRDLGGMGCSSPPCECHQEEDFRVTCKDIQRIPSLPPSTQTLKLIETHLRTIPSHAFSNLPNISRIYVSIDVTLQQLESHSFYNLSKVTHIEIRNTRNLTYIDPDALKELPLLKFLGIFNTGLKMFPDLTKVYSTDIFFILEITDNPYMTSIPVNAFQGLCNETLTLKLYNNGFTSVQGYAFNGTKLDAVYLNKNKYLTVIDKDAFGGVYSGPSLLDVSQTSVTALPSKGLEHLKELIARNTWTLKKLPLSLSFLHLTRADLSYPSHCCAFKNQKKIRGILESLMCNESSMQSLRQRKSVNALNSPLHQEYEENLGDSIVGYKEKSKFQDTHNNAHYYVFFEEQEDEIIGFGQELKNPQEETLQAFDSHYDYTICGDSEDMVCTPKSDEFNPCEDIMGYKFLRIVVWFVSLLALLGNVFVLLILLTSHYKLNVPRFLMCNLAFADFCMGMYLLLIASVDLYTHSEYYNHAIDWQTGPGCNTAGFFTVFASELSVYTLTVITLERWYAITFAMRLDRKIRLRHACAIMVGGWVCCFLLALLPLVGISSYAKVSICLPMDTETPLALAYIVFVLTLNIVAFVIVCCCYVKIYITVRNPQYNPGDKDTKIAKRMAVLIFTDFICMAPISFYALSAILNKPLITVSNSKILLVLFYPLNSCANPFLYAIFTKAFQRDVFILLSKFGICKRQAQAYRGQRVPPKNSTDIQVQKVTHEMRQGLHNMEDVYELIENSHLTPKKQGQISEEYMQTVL
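Inhibition of cAMP made by TSHR-expressing cells under TSH stimulation (4nM final, EC80; 2 h, 37 deg C) is quantified with a one-step lysis HTRF kit, anti-cAMP cryptate versus cAMP-d2.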
Numbers without * were called inactive; ? = inconclusive; / = no result shown. Unless noted, the call rests on the fitted dose curve; in most records, active means well fitted curve in the direction sought with a large enough effect; inconclusive means small, poorly fitted or top-dose-only effect, or another doubt; inactive means no such curve, though single readings can be large; an effect the other way counts as inactive or inconclusive.

SMILES | Vif-A3F inh | VDR inh | Vif-APOBEC3G blk | PLK1 PBD block | TSHR antag
CCOC(=O)C1=C(C)N=c2s/c(=C\c3ccc(C(=O)O)cc3)c(=O)n2C1c1ccc(F)cc1 (stereo not drawn) | -10% | ? | -1% | 30µM* | -7
Cc1cccc(-n2cnc3cc([N+](=O)[O-])ccc32)c1 | -8% | -20% | -7% | 17µM* | -15
Cc1sc(NC(=O)C2c3ccccc3Oc3ccccc32)c(C(=O)OC(C)C)c1C | 3% | -12% | -1% | / | /
COc1ccc(-c2ccc(C(c3c(C)[nH][nH]c3=O)c3c(C)[nH][nH]c3=O)o2)c([N+](=O)[O-])c1 | -1% | ? | -24% | 21µM* | -2
Cc1cnc(=O)[nH]c1SCC(=O)c1ccc(F)cc1 | -27% | ? | 0% | 12µM* | -2
Cn1c(SCCc2ccc([N+](=O)[O-])cc2)nccc1=O | 7% | -3% | 0% | 4% | /
O=C(NCc1ccccc1Cl)C1CCN(S(=O)(=O)c2ccc(N3CCCC3=O)cc2)CC1 | 5% | ? | 6% | 12µM* | 5
COc1cccc(-c2nc(N(C)C)c3ccccc3n2)c1 | / | 56µM* | / | / | /
Cc1cc(/C=N/NC(=O)c2ccc(O)cc2)c(C)n1C1CC1 | -5% | -19% | -5% | 19µM* | 0
Nc1nc(NCc2ccc(Cl)cc2Cl)c2[nH]cnc2n1 | / | -12% | -5% | / | /
COCCCNC(=O)c1cc2cc3cc(OC)ccc3nc2o1 | 0% | -22% | 1% | 21µM* | -7
CN(C)c1ccc(NC(=S)Nc2ccc3c(c2)c(=O)n(C)n3-c2ccc(C(C)(C)C)cc2)cc1 | / | / | 3% | 27µM* | /
CNC(=O)c1ccc2nc(-c3cccc(C)c3)c(-c3cccc(C)c3)nc2c1 | / | -9% | -1% | / | /
O=C(c1ccco1)n1nc(-c2ccccc2)nc1NCc1ccco1 | / | ? | 2% | 30µM* | -7
O=[N+]([O-])c1cccc(-c2ccc3nnc(SCc4ccccn4)n3n2)c1 | 3% | ? | -3% | 24µM* | 3
O=C(c1ccccc1NS(=O)(=O)c1ccc([N+](=O)[O-])cc1[N+](=O)[O-])N1O[C@@H]2C=C[C@H]1C2 | 4% | 45µM* | -8% | ? | 8
CCCCC(=O)Nc1cc(C)c(O)c(-c2nc3ncccc3o2)c1 | -8% | 7% | 2% | / | /
COC(=O)c1c(NC(=O)/C=C/C(=O)O)sc(C)c1-c1ccc(C)cc1 | 9% | ? | -22% | -19% | -25
COc1ccc(F)cc1-c1cc(C(=O)Nc2ccc(NC(C)=O)cc2)[nH]n1 | / | / | -9% | 8% | /
CC(C)CC(=O)NC(=S)N(Cc1ccccc1)Cc1ccccc1 | 25µM* | ? | -3% | 2% | 1
CCCc1cc(=O)n2nc(N3CCC(C(=O)NCc4ccco4)CC3)sc2n1 | 0% | -28% | 8% | 24µM* | 19
COC(=O)c1sccc1NC(=O)c1cc(-c2ccc(C)cc2)nc2ccccc12 | -11% | 4% | -2% | -1% | -4
CCN1C(=O)[C@H]2[C@H]3CN=C(SCC(=O)c4ccccc4)N3[C@@](C)(C(=O)OC)[C@H]2C1=O | -1% | 45µM* | 9% | ? | 11
O=C(NCCCn1ccnc1)/C(=C/c1ccccc1)NC(=O)c1ccccc1 | 6% | -2% | 0% | 24µM* | 24
Cc1ccc(CNC(=O)CCS(=O)(=O)c2ccc(Cl)cc2)cc1 | -18% | -9% | -1% | -19% | 4
SMILES | Vif-A3F inh | VDR inh | Vif-APOBEC3G blk | PLK1 PBD block | TSHR antag
Cc1ccc(Sc2cnc(N)nc2C)cc1 | -2% | -15% | -2% | 27µM* | -9
O=S(=O)(Nc1ccc(Cl)cc1)c1ccc(N2CCOCC2)c(NC(=S)NC2CC2)c1 | 4% | 79µM* | -6% | 8.4µM* | -1
C=C1NN(Cc2ccc(OC)cc2)C(=O)N1c1ccccc1 | / | / | 6% | / | /
Cc1ccc(F)c(C2C3C=CCC(c4ccccc4)C3C(=O)N2Cc2ccccc2)c1 (stereo not drawn) | / | -12% | -12% | / | /
COc1ccccc1CCn1c(=O)c(-c2cccs2)nc2cncnc21 | / | 3% | / | / | /
COc1cc(C)c(C)cc1S(=O)(=O)n1c(C)nc2ccccc21 | -1% | -22% | -5% | 27µM* | -3
CC(C)C[C@H](NC(=O)[C@H](CCCCN)NC(=O)CNC(=O)[C@H](CC(C)C)NC(=O)[C@@H](NC(=O)[C@@H]1CSSC[C@H](N)C(=O)N[C@@H](CO)C(=O)N[C@@H](CC(N)=O)C(=O)N[C@@H](CC(C)C)C(=O)N[C@@H](CO)C(=O)N[C@@H]([C@@H](C)O)C(=O)N1)C(C)C)C(=O)N[C@@H](CO)C(=O)N[C@@H](CCC(N)=O)C(=O)N[C@@H](CCC(=O)O)C(=O)N[C@@H](CC(C)C)C(=O)N[C@@H](Cc1cnc[nH]1)C(=O)N[C@@H](CCCCN)C(=O)N[C@@H](CC(C)C)C(=O)N[C@@H](CCC(N)=O)C(=O)N[C@H](C(=O)N[C@@H](Cc1ccc(O)cc1)C(=O)N1CCC[C@H]1C(=O)N[C@@H](CCCNC(=N)N)C(=O)N[C@H](C(=O)N[C@@H](CC(N)=O)C(=O)N[C@H](C(=O)NCC(=O)N[C@@H](CO)C(=O)NCC(=O)N[C@H](C(=O)N1CCC[C@H]1C(N)=O)[C@@H](C)O)[C@@H](C)O)[C@@H](C)O)[C@@H](C)O | / | -9% | / | / | /
Cc1cccc(C(=O)Nc2scc(-c3ccc(Br)cc3)c2C(=O)O)c1 | 17% | -5% | 0% | 30µM* | /
CNS(=O)(=O)c1ccc(NC(=O)c2ccoc2C)cc1 | 2% | 3% | 0% | -2% | -5
O=S(=O)(O)c1cccc2cccc(Nc3ccccc3)c12 | 5% | ? | 0% | 15µM* | /
O=C(COc1ccc2ccccc2c1)NN1C(=O)c2ccccc2C1=O | -10% | -7% | -3% | 27µM* | -2
Oc1ccc(CN2CCCc3ccccc32)c2cccnc12 | ? | 79µM* | 2% | ? | -7
CC(C(Sc1ccccc1N)c1ccccc1)[N+](=O)[O-] (stereo not drawn) | 1% | 18µM* | ? | 1.9µM* | 5
Cc1cccc(NC(=O)CSc2nc3sc(C)cc3c(=O)n2C)c1 | 5% | -29% | 1% | 27µM* | /
CCCCCNC(=O)c1ccc2c(=O)[nH]c3c(C(=O)NCC4CCCO4)sc(=S)n3c2c1 (stereo not drawn) | 0% | -8% | -1% | 27µM* | -29
O=C(C=Cc1ccccc1)Nc1ccccc1 | 7% | 0% | -1% | -2% | /
COc1ccc(/C(C)=N/Nc2cccc(C(=O)O)c2)cc1OC | 2% | -13% | 0% | -19% | 12
COCCCNc1nc2ccccc2nc1NS(=O)(=O)c1ccccc1 | 22µM* | 8% | 1% | -8% | -4
O=C(CSc1n[nH]c(=O)[nH]c1=O)Nc1ccc2c(c1)C(=O)c1ccccc1C2=O | 6% | ? | -3% | 6.7µM* | -13
O=C(CCn1cnnn1)Nc1ccc(Cl)cc1Cl | -11% | -18% | -7% | 3.8µM* | 0
COc1ccc(C(=O)N(c2ccc(C)cc2)S(=O)(=O)c2ccc(C)cc2)cc1 | -16% | 5% | -16% | / | /
CCCCC/C=C\C/C=C\CCCCCCCC(=O)NCCc1ccc(O)c(O)c1 | / | 11% | / | / | /
NCCCCCCCCCCNCCCN | / | 6% | / | / | /
